Bioassay records: PubChem, National Center for Advancing Translational Sciences (NCATS)
HT1080 IDH1KD tx: toxicity to HT-1080 IDH1 knockdown cells (counter line); HT-1080 IDH1 knockdown viability, ATP luminescence, 48 h; Potency, µM (highest dose often 46.1 µM), for inactives: at the top dose activity, negative = toxicity, usual class: cytotoxic; hit rate 2% among 360,000;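 further: 0% = DMSO wells and -100% = cell-free medium wells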
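Using the IDH1-knockdown HT-1080 line run in the same batch and compound series as the NT line, viability after 48 h at 37 °C was determined by CellTiter-Glo luminescence and expressed as % activity.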
SW480 rerep: induces DNA re-replication in SW480 colon adenocarcinoma cells | SW480 DNA re-replication, Hoechst DNA content imaging, 48 h | Potency, µM (series often up to 46.1 µM), without a hit: top-dose re-replication activation, hits mostly activators | hit rate 1.8% among 340,000 | AID 624297; further: % of control where 0% means no effect; nearly all actives have a fitted effect of over 55% in size
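Compounds, transferred as 23 nL by pin tool, were incubated with cells for 48 hr; DNA content per nucleus was then quantified by Hoechst staining and fluorescence plate imaging.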
KB-V1 cytotox: kills drug-selected multidrug resistant KB-V1 cells. AID 1347076. Potency, µM (titrated, usually from 46.1 µM), usual class: cytotoxic. hit rate 3.4% among 400,000. KB-V1 MDR cells viability, CellTiter-Glo, 72 h; further: on the % scale 0 is the no-effect control and ±100 the full control effect; nearly all actives have a fitted effect of over 60% in size
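KB-V1, DMEM (no phenol red) + 10% FBS; cpd pin-transferred, titration series; 72 h, 37 degrees C; CellTiter-Glo, luminescence. Data normalized, curve-fit.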
KB-3-1 tox: kills parental KB-3-1 adenocarcinoma cells; KB-3-1 viability, CellTiter-Glo ATP luminescence, 72 h; Potency, µM (top dose mostly 46.1 µM), hits mostly cytotoxic; hit rate 1.4% among 400,000; AID 1347075; further: on the % scale 0 is the no-effect control and ±100 the full control effect; nearly all actives have a fitted effect of over 60% in size
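Luminescent ATP read-out (CellTiter-Glo) measures survival of drug-naive KB-3-1 cells after 72 h compound exposure at 37 °C. Titration series was screened from lowest to highest concentration, with DMSO vehicle plates as background controls.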
HT1080-NT tox: kills 2HG-producing HT-1080-NT fibrosarcoma cells; hit rate 1.6% among 360,000; HT-1080-NT fibrosarcoma viability, CellTiter-Glo ATP luminescence, 48 h; Potency, µM (highest dose often 46.1 µM), without a hit: top-dose activity, negative = less viability, actives largely listed as cytotoxic;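 further: NT is the 2HG producing partner of a matched IDH1 knockdown line; 0% = DMSO-treated cells and -100% = media-only wells without cells; nearly all actives have a fitted effect of over 55% in size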
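750 cells/well, RPMI + 5% FBS; 2 h settle, compound pin-transfer, 48 h at 37 degrees C. CellTiter-Glo 10 min RT, luminescence. Normalized to DMSO and media-only wells.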
MCF10A rerep: DNA re-replication induction in MCF 10a cells; AID 624296; hit rate 2.9% among 350,000; Potency, µM (doses to about 46.1 µM), inactives show top-dose activity, positive = re-replication, hits mostly activators; MCF 10A DNA re-replication, Hoechst nuclear intensity, 48 h; further: % of control where 0% means no effect; nearly all actives have a fitted effect of over 50% in size
Starred values were filed as active, the others as inactive; i = inactive; u = inconclusive; x = not tested or not shown; ! = a repeat was not active; [ ] = remark or other dose. Most compounds without a hit are left out; they make up all but 7.9% or so of the library. The call rests on the fitted dose curve; in most records, active means well fitted curve in the direction sought with a large enough effect; inconclusive means small, poorly fitted or top-dose-only effect, or another doubt; inactive means no such curve, though single readings can be large; an effect the other way counts as inactive or inconclusive. Potency means the concentration at half of the fitted maximal effect.

SMILES | HT1080 IDH1KD tx | SW480 rerep | KB-V1 cytotox | KB-3-1 tox | HT1080-NT tox | MCF10A rerep
C[n+]1c(-c2ccccc2)c2cc(N)ccc2c2ccc(N)cc21 | 1.3µM* | -96.7% | i | 2.91µM* | 6.51µM* | -26.4%
CCC(=O)Nc1nc2ccccc2n1CCN(C)C | 1.0% | -9.3% | i | i | 1.9% | u
C[C@@]12CCC(=O)C=C1C=C[C@H]1[C@H]3CC[C@](O)(CCC(=O)O)[C@]3(C)CC[C@@H]12 | x | -4.0%[20.6 µM] | x | x | x | 2.7%[20.6 µM]
CCCCCCn1c(=O)c(C(=O)Nc2ncccc2O)c(O)c2ccccc21 | -3.5% | -2.6% | u | 7.31µM* | 5.4% | -7.3%
Fc1ccc([C@@H]2CCNC[C@H]2COc2ccc3c(c2)OCO3)cc1 | 16.4µM* | u | 23.1µM*! | u | 16.4µM* | u
C[N+]1([O-])[C@H]2CC[C@H]1CC(OC(=O)[C@@H](CO)c1ccccc1)C2 (stereo partly specified) | x | 0.3% | x | x | x | 5.9%
Cc1cc(Cl)ccc1OCCCC(=O)NCc1cccs1 | -10.6% | u | 25.9µM* | i | -5.3% | u
CCC1(O)C(=O)OCc2c1cc1n(c2=O)Cc2cc3c(N)cccc3nc2-1 (stereo unspecified) | 0.651µM* | u | 1.46µM* | 0.206µM* | 1.64µM* | -10.0%
Cc1cccc(NP(=O)(Oc2ccccc2F)Oc2ccccc2F)c1C | u | 19.6% | i | i | u | u
Nc1c(C(=O)OCc2ccccc2)c2nc3ccccc3nc2n1Cc1cccs1 | u | 14.6µM* | 5.17µM* | i | u | 6.51µM*
COc1ccc(C(=O)c2c(C)n(CCN3CCOCC3)c3ccccc23)cc1 | x | u | x | x | x | 12.8%
c1ccc(/N=C2\N=C(Nc3ccccn3)c3ccccc32)nc1 | -9.0% | u | 2.91µM* | i | u | 22.8%
O=C1CN(O)C(c2ccccc2)=c2cc(Br)ccc2=N1 | 4.6% | -1.1% | u | i | 13.6% | -6.0%
CC1CCN(c2ccccc2NC(=O)c2cc3ccccc3o2)CC1 | -27.2% | 13.0% | i | i | -12.8% | u
COc1cccc(C(c2nnnn2Cc2ccccc2)N2CCC(n3c(=O)[nH]c4ccccc43)CC2)c1OC (stereo unspecified) | u | x | 18.4µM* | u | 20.6µM* | x
COc1cccc(CN2CC=C(c3ccc(F)cc3)CC2)c1 | -20.3% | 0.0%[9.22 µM] | i | i | -9.9% | -5.3%
O=c1c2ccccc2nc(/C=C\c2ccccc2F)n1-c1ccc(O)cc1 | x | x | i | i | x | x
N#Cc1cc2c(nc1SCC(=O)Nc1cc(Cl)cc(Cl)c1)C1CCN2CC1 | -0.8% | 24.3% | 4.61µM* | i | 18.5% | 2.31µM*
Fc1ccc(C(OCCN2CCN(CCCc3ccccc3)CC2)c2ccc(F)cc2)cc1 | x | u | 16.4µM* | u | x | 21.1µM*
CC(C)Nc1ccc(Nc2ccccc2)cc1 | x | 23.7µM* | i | 18.4µM* | x | u
O=C(CNC(=O)c1ccc(Br)cc1)Nc1ccc(Br)cc1C(=O)c1ccccc1 | -0.1% | -3.3% | i | i | 0.4% | 1.4%
OC(Cn1cncn1)(Cn1cncn1)c1ccc(F)cc1F | 0.0% | u | i | i | -4.5% | -7.0%
Cc1ccc(-c2nc3c(=O)n(C)c(=O)nc-3n(C)n2)cc1 | x | x | 7.31µM* | 2.59µM* | x | x
O=C1NC(=O)N(Cc2ccc(F)cc2)C(=O)/C1=C\C=C\c1ccco1 | u | 8.2µM* | u | u | 20.6µM* | 3.66µM*
Cc1ccc(-c2cc(-c3ccc(C)cc3)[n+](-c3ccc(C(=O)[O-])cc3)c(-c3ccc(C)cc3)c2)cc1 | -14.6% | -2.9% | i | i | -16.6% | u
SMILES | HT1080 IDH1KD tx | SW480 rerep | KB-V1 cytotox | KB-3-1 tox | HT1080-NT tox | MCF10A rerep
COc1cc2c(c(OC)c1OC)-c1ccc(O)cc1[C@@H](NC(C)=O)CC2 | 0.0164µM* | u | i | 0.0164µM* | 0.0326µM* | u
Cc1ccccc1NCC(=O)N/N=C/C(Br)=C/c1ccccc1 | 17.8µM* | 7.3% | u | u | u | 0.5%
COc1cc2c3cc1Oc1c(OC)c(OC)cc4c1[C@H](Cc1ccc(cc1)Oc1cc(ccc1O)C[C@H]3N(C)CC2)N(C)CC4 | u | 15.7% | u | i | u | 45.2%
C[C@H]1CCCC=CC2C[C@H](O)C[C@@H]2[C@H](O)C=CC(=O)O1 (stereo partly specified) | x | x | 0.0184µM* | 0.0073µM* | x | x
Cc1cccc(-n2c(/C=C/c3cccc4ccccc34)nc3ccccc3c2=O)c1 | x | x | u | i | x | x
CN(C)C(=S)SSC(=S)N(C)C | u | 1.33µM* | i | i | u | 21.1µM*!
S=P(NCCSCc1ccccc1)(N1CC1)N1CC1 | -17.6% | 9.2µM* | i | i | -9.8% | 14.6µM*
O=c1[nH]c(=O)n(CCC2=CCCCC2)c(O)c1/C=N/N1CCOCC1 | 0.1% | -18.5% | i | i | -0.3% | -5.0%
O=C(CNC(=O)OCc1ccccc1)Nc1ccc(Br)cc1C(=O)c1ccccc1Cl | u | 6.9% | 8.2µM* | u | -28.7% | 26.8%
CCN(CC)CCOC(=O)C(C)(c1ccccc1)c1ccccc1 | x | 0.9% | x | x | x | u
COC(=O)C1=C(c2cccc(OCc3ccccc3)c2)C[C@@H]2CC[C@H]1N2C(=O)NCc1ccc(F)cc1 | -11.4% | 11.0% | u | i | 12.1% | 4.8%
C#C[C@]1(O)CCC2C3C(=O)C=C4C(Cl)=CCC[C@]4(C)C3CC[C@@]21C (stereo partly specified) | 32.6µM* | u | i | i | 10.3µM* | 18.4µM*
C=C(C)[C@@H]1CC[C@]2(C(=O)O)CC[C@]3(C)C(CCC4[C@@]5(C)CC[C@H](O)C(C)(C)C5CC[C@]43C)C12 (stereo partly specified) | u | u | i | u | u | u
COc1ccc(-c2csc(Nc3ccc(S(N)(=O)=O)cc3)n2)cc1 | 17.8µM* | u | i | u | u | 10.3µM*
O=C(COC(=O)CCc1c[nH]c2ccccc12)Nc1ccc([N+](=O)[O-])cc1 | 17.8% | -45.6% | i | i | 11.1% | -81.6%
